Source: PubChem
The list is not random: actives were taken first. Their share in the collection is about 2.4%.
D2 ag-1 – human D2 receptor agonism in beta-arrestin assay; P14416; DiscoveRx PathHunter D2 beta-arrestin, luminescence, 90 min; 100% = 57 uM dopamine signal; activation, % (concentration not given with the values); 0.084% of 360,000 active; in the data active means activation above about 40%; inconclusive means between about 15% and that limit
Target sequence (P14416 whole entry, looked up): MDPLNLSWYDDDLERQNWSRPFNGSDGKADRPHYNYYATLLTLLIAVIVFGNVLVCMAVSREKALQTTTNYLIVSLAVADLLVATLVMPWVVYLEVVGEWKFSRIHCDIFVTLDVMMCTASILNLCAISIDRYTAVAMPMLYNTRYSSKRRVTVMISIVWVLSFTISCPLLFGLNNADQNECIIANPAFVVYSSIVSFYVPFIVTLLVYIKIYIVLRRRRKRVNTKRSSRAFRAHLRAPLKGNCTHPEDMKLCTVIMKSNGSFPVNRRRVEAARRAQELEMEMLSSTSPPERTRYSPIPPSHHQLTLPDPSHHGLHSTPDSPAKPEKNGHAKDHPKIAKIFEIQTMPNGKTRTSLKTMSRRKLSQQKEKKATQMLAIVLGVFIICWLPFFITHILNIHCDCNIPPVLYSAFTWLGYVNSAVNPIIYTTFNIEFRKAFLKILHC
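Agonist mode: compounds alone added to overnight-plated D2 PathHunter cells for 90 min at 37 C, with 57 uM final dopamine (EC100) defining full response. Beta-arrestin recruitment detected by chemiluminescent reagent, read after 1 h at ambient temperature.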
D2 antagonist – antagonists of human D2 dopamine receptor | HEK293 TREx D2 cells, calcium flux, dopamine EC80 | P14416 | 2% of 340,000 active | inhibition, % at 10 µM | AID 485344; in the data active means inhibition above about 30%; inactive means below that, where a call was filed; further: 0% is about no effect
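Inhibition of EC80 dopamine-driven calcium flux, recorded kinetically, defines activity here; cells are a tetracycline-induced HEK293 T-REx line expressing force-coupled D2.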
D2 ag-2 – D2 dopamine receptor (human) agonism | P14416 | HEK293 T-REx D2 cells, calcium flux agonist mode | activation, % at 2 µM | AID 485358 | 0.53% of 340,000 active;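 active means activation over 3 SD above normal in the single-dose calcium agonist read, cut at about 30% in these data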; further: 0% is about no effect
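Tetracycline-induced HEK293 T-REx cells with force-coupled D2 receptor, plated overnight at 30 C, loaded with no-wash calcium dye. After a 10 s baseline, compound was pin-added and calcium flux read kinetically for 180 s; calcium rises flagged agonists.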
D2 PAM-1 – human D2 receptor positive allosteric modulation | P14416 | DiscoveRx D2 beta-arrestin cells, luminescence, 90 min; 100% = 57 uM dopamine signal | potentiation, % (test concentration not listed) | 0.23% of 360,000 active | AID 624464; in the data active means potentiation above about 50%; inconclusive means mostly about 30% to 49%
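PathHunter D2 cells, attached overnight at 37 deg C, received compound in DMSO plus dopamine at EC20 (50 nM final) for 90 min at 37 deg C. Beta-arrestin recruitment was read as luminescence after 1 h with detection reagent at ambient temperature.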
D2 PAM-2 – D2 dopamine receptor (human) potentiation | P14416 | HEK293 T-REx D2, calcium flux, EC20 dopamine potentiation | potentiation, % at 10 µM | 0.34% of 340,000 active;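 active means potentiation over 3 SD above the plate norm, cut at about 30% in these data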; further: 0% is about no effect
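Tetracycline-induced HEK293 T-REx cells force-coupled to calcium signalling expressed D2; compounds were pin-added after a 10 s baseline, read kinetically 180 s, then an EC20 dopamine challenge followed with a further 180 s calcium read.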
Active calls of the source: *; ? = inconclusive; . = not tested or not shown.

SMILES	D2 ag-1	D2 antagonist	D2 ag-2	D2 PAM-1	D2 PAM-2
COc1ccccc1NC(=O)c1oc2ccccc2c1NC(=O)Cc1cccs1	.	.	-0.5	.	-5.8
COc1ccc(C[C@H](N)C(=O)N[C@H]2[C@@H](O)[C@H](n3cnc4c(N(C)C)ncnc43)O[C@@H]2CO)cc1	-4.9	-2.9	0.6	-2.4	-2.0
CN(C)Cc1c(O)ccc2cc(-c3nc4ccccc4n3C)c(=O)oc12	2.9	13.9	20.2	-2.3	3.7
CC(=O)c1ccccc1OCCOc1ccccc1C(C)=O	-6.3	-4.2	0.2	0.2	0.6
COc1ccc(C)cc1NC(=O)CCS(=O)(=O)c1ccc2c(c1)CC(=O)N2C	.	.	0.4	.	-3.7
COc1ccc(C(=O)N/N=C/c2cn[nH]c2-c2ccc(OC)cc2OC)cc1	-4.8	5.0	-1.7	-37.2	-30.2
O=C1Nc2c(c(=O)[nH]c(=O)n2-c2ccccc2)C1(NS(=O)(=O)c1ccc(Cl)cc1)C(F)(F)F (stereo not given)	.	.	1.5	.	-5.1
CCn1c(=O)c2cc(C(=O)Nc3cccc(C(F)(F)F)c3)sc2c2ccccc21	.	.	.	.	1.7
O=C1c2c(Cl)c(Cl)c(Cl)c(Cl)c2C(=O)N1c1nccs1	1.0	.	.	-0.8	.
COc1cc(C2Nc3cc(C)c(C)cc3NC3=C2C(=O)CC(C)(C)C3)ccc1OC(C)=O (stereo not given)	4.3	3.4	0.0	-5.8	16.9
Fc1ccc(NC(=S)N/N=C/c2cccc(Br)c2)c(F)c1	-1.9	2.2	0.3	1.8	47.5*
CCc1ccc(NC(=O)CN2C(=O)c3ccccc3Sc3ccc(C(=O)N4CCCC4)cc32)cc1	.	.	1.2	.	7.2
c1ccc(-c2ncc(CN3CCN(c4ccccn4)CC3)[nH]2)cc1	-0.9	88.7*	10.1	-13.3	-24.6
O=c1[nH]c(Nc2ccc3c(c2)OCCO3)nnc1Cc1ccccc1	-2.5	48.6*	-0.1	-13.7	2.5
CCN(CC)c1ccc2cc(-c3nnc(-c4ccccc4)o3)c(=O)oc2c1	-1.0	37.9*	115.6*	-2.2	-7.1
COC(=O)c1ccc([N+](=O)[O-])cc1N1C(=O)C2C3CCC(C3)C2C1=O (stereo not given)	?	52.7*	-0.2	7.2	-0.7
CCc1ccc(CN(C(=O)COc2c(C)cccc2C)C2CCS(=O)(=O)C2)cc1 (stereo not given)	0.2	-3.2	0.0	-8.9	2.1
CC(NC(=O)CN(C)CC(=O)Nc1ccccc1Br)c1ccccc1 (stereo not given)	-2.0	10.7	-0.6	-3.3	14.5
CCn1ccc2cc(S(=O)(=O)N3CCCN(C(=O)Nc4cccc(SC)c4)CC3)ccc21	.	.	-0.5	.	10.6
CCN(CC)c1ccc(NC(=O)C2CC(=O)N(Cc3ccccc3)C2)cc1 (stereo not given)	3.7	0.8	-0.4	-1.4	2.9
Cc1cccc(CS(=O)(=O)Cc2ccc(C(=O)NC3CCCCC3)o2)c1	-1.2	-1.2	-0.7	-8.9	-4.3
O=c1c2ccccc2nc(-c2ccc([N+](=O)[O-])cc2)n1O	2.4	4.2	-0.2	-6.7	31.1*
O=c1cc(/C=C/c2ccccc2)oc2c1ccc1ccccc12	-7.0	9.7	-0.7	-1.3	-14.6
Cn1c(N)c(C(=O)CSc2nnc(-c3ccccc3F)n2N)c(=O)n(C)c1=O	-0.4	33.7*	-0.4	-4.5	0.3
COC(=O)c1cc(Cl)c(NC(=O)c2cc3ccccc3o2)cc1OC	-0.5	32.4*	0.9	-11.1	-5.2
SMILES	D2 ag-1	D2 antagonist	D2 ag-2	D2 PAM-1	D2 PAM-2
O=C(O)CCC(=O)Nc1ccc(Br)cc1C(=O)c1ccc(Cl)cc1	-3.3	2.9	0.5	-10.7	-4.3
COc1ccc(C2=Nc3ccc(C)cc3C(c3ccccc3)N2CC(=O)NN)cc1 (stereo not given)	0.9	107.7*	1.5	-10.0	-24.6
COc1cc(C(=O)Nc2ccc3nc(SCc4ccc(C)cc4)sc3c2)cc(OC)c1OC	.	.	-2.0	.	5.5
CCC1COCCS(=O)(=O)N1Cc1cccc(Cl)c1 (stereo not given)	-1.8	47.1*	-0.1	-4.8	4.4
COc1ccc(OCCCC(=O)NCC(C)C)cc1	-2.9	30.6*	0.5	-8.2	-0.7
COc1cccc(CNS(=O)(=O)c2ccc3c(c2)N(C(C)=O)CCO3)c1	-3.3	61.4*	-0.1	-20.3	-19.1
COc1cc2c(cc1OC)-c1n[nH]c(=S)n1C(C)(C)C2	-4.3	-0.6	1.9	-30.9	35.0*
Cc1ccc(OCc2cc(C(=O)N(C)Cc3nccn3C)no2)cc1C	-0.8	-18.8	-0.7	-9.2	0.3
CN(c1ccc(C(=O)NCC2CCCO2)cc1)S(=O)(=O)c1ccc(Cl)cc1 (stereo not given)	0.3	.	.	-12.8	.
O=C1CN(C(=O)COc2ccc(F)cc2Cl)c2ccccc2N1	-0.1	14.8	-0.2	6.5	1.5
CSc1ccc(C2Nc3cccc4cccc(c34)N2)cc1	53.9*	-11.1	-0.2	58.3*	7.7
CC(C)/C=C(/C(=O)c1ccc(Cl)cc1Cl)n1cncn1	46.0*	2.0	0.9	20.6	5.8
CCCCCCSc1ccc(-c2nc3ccc(C)cn3c2NCc2ccccc2)cc1	-1.8	34.2*	0.2	-4.5	-5.9
CCOc1ccc(C2/C(=C(/O)c3ccc(Cl)cc3)C(=O)C(=O)N2CCCN(C)C)cc1OC (stereo not given)	.	45.2*	0.3	.	4.6
CC(C)c1cc(Cn2c3ccccc3c(=O)n2C(C)CBr)on1 (stereo not given)	2.0	.	.	-2.0	.
Cc1[nH]c(=O)c(C#N)c(C)c1Br	-1.8	.	.	10.9	40.7*
CCn1nc(NC(=O)c2ccncc2)c2cc3cc(C)ccc3nc21	-2.8	-2.9	-0.3	-13.9	34.5*
CCCS(=O)(=O)N1CC(=O)N(c2cc(C)ccc2C)C(C)(C(=O)NC2CCCCCC2)C1 (stereo not given)	.	.	.	.	-0.4
O=C(CCc1nc2ccccc2c(=O)[nH]1)Nc1ccc(N2CCCCC2)cc1	1.2	76.7*	-5.3	-10.4	-3.0
CCN(CC)CCn1c(=S)[nH]c2cc(C(=O)NCc3ccc(C)cc3)ccc2c1=O	-0.2	36.4*	-0.4	-14.2	-12.0
O=C(COC(=O)CC1CC2CCC1C2)Nc1cc([N+](=O)[O-])ccc1F (stereo not given)	2.2	-13.9	0.1	1.2	31.9*
COc1ccc(NC(=O)CSc2nc3c(c(=O)[nH]2)CN(Cc2ccccc2)CC3)cc1Cl	.	.	4.7	.	3.0
C[C@H](NC(=O)OCc1ccccc1)c1nnc([C@H](Cc2ccccc2)NC(=O)OC(C)(C)C)o1	0.2	30.9*	0.9	-4.7	8.1
Cc1ccc(CCNC(=O)c2ccc(Nc3nc4ccccc4n4nnnc34)cc2)cc1	.	.	.	.	-0.8
Cc1nc2nc(SCC(=O)c3cccc([N+](=O)[O-])c3)[nH]c2cc1Br	3.3	38.3*	0.0	-24.0	-21.9
CCOC(=O)C(C)n1cnc2c(nnn2-c2ccccc2)c1=O (stereo not given)	-2.0	-18.7	-0.2	-2.7	-1.9
O=C1C(Cl)=C(NCCCN2CCOCC2)C(=O)c2ccccc21	4.4	.	.	1.2	.
